Source: PubChem BioAssay AID1159580 (chemical genetic matrix, 2015)
Screen size: about 5,500 compounds; about 2,000 (36%) were called active. Roughly 18% stayed inconclusive and do not appear here. Cut-off read from the data, not from the text of the source: active = normalized growth mostly below about 0.91 (no sharp cut-off); inconclusive = no clear call, values can overlap the other calls; inactive = mostly above about 0.92. Some of the results follow.

Assay: chemical genetic growth profiling, strain panel (AID 1159580);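 note: tested at 20 µM; growth read once vehicle control cultures reached saturation at 30 °C; 1 = growth at the plate median or of vehicle wells; lower values mean less growth of the strain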
Conditions: growth OD

Measured: normalized growth

COc1ccc2c(c1OC)C(=O)O[C@H]2[C@H]1c2cc3c(cc2CCN1C)OCO3
inactive: S. cerevisiae deletion strains, locus YJR075W, strain HOC1, hits give low values 1 | S. cerevisiae deletion strains, locus YKL009W, strain mrt4, hits give low values 1.03 | S. cerevisiae deletion strains, locus YKL068W, hits give low values 1 | S. cerevisiae deletion strains, locus YKL085W, strain MDH1 (second series), hits give low values 1 | S. cerevisiae deletion strains, locus YKL085W, strain MDH1, hits give low values 1 | S. cerevisiae deletion strains, locus YKL160W, strain elf1, hits give low values 0.994 | S. cerevisiae deletion strains, locus YKL190W, strain CNB1, hits give low values 1 | S. cerevisiae deletion strains, locus YKR001C, strain vps1, hits give low values 1.03 | S. cerevisiae deletion strains, locus YKR026C, strain gcn3, hits give low values 1.01 | S. cerevisiae deletion strains, locus YKR091W, strain srl3, hits give low values 0.99 | S. cerevisiae deletion strains, locus YLL001W, strain dnm1, hits give low values 0.998 | S. cerevisiae deletion strains, locus YLL026W, hits give low values 1 | S. cerevisiae deletion strains, locus YLL041C, strain sdh2, hits give low values 1 | S. cerevisiae deletion strains, locus YLR027C, strain aat2, hits give low values 1 | S. cerevisiae deletion strains, locus YLR039C, strain RIC1, hits give low values 1.04 | S. cerevisiae deletion strains, locus YLR058C, strain SHM2, hits give low values 1 | S. cerevisiae deletion strains, locus YLR102C, strain apc9, hits give low values 1.01 | S. cerevisiae deletion strains, locus YLR113W, strain HOG1, hits give low values 1.05 | S. cerevisiae deletion strains, locus YLR221C, strain rsa3, hits give low values 0.998 | S. cerevisiae deletion strains, locus YLR258W, strain gsy2, hits give low values 1.01 | S. cerevisiae deletion strains, locus YLR262C, strain YPT6 (second series), hits give low values 1.01 | S. cerevisiae deletion strains, locus YLR262C, strain YPT6, hits give low values 1.03 | S. cerevisiae deletion strains, locus YLR268W, strain sec22, hits give low values 1.01 | S. cerevisiae deletion strains, locus YLR320W, strain mms22, hits give low values 1 | S. cerevisiae deletion strains, locus YLR330W, strain CHS5, hits give low values 1.01 | S. cerevisiae deletion strains, locus YLR342W, strain FKS1 (second series), hits give low values 0.981 | S. cerevisiae deletion strains, locus YLR342W, strain FKS1, hits give low values 0.996 | S. cerevisiae deletion strains, locus YLR357W, strain rsc2, hits give low values 1.03 | S. cerevisiae deletion strains, locus YLR370C, strain arc18, hits give low values 0.994 | S. cerevisiae deletion strains, locus YLR371W, strain rom2, hits give low values 1.02 | S. cerevisiae deletion strains, locus YLR384C, strain iki3, hits give low values 1 | S. cerevisiae deletion strains, locus YLR418C, strain cdc73, hits give low values 1.03 | S. cerevisiae deletion strains, locus YML016C, strain PPZ1, hits give low values 1 | S. cerevisiae deletion strains, locus YML032C, strain rad52, hits give low values 1.01 | S. cerevisiae deletion strains, locus YML120C, strain ndi1, hits give low values 0.987 | S. cerevisiae deletion strains, locus YML124C, strain tub3, hits give low values 1.01 | S. cerevisiae deletion strains, locus YMR058W, strain fet3, hits give low values 1 | S. cerevisiae deletion strains, locus YMR078C, strain ctf18, hits give low values 1 | S. cerevisiae deletion strains, locus YMR125W, strain sto1, hits give low values 0.991 | S. cerevisiae deletion strains, locus YMR129W, hits give low values 0.998 | S. cerevisiae deletion strains, locus YMR205C, strain PFK2, hits give low values 1 | S. cerevisiae deletion strains, locus YMR223W, strain ubp8, hits give low values 1 | S. cerevisiae deletion strains, locus YMR231W, strain pep5, hits give low values 0.999 | S. cerevisiae deletion strains, locus YMR263W, strain SAP30, hits give low values 1 | S. cerevisiae deletion strains, locus YMR307W, strain GAS1, hits give low values 1.05 | S. cerevisiae deletion strains, locus YNL067W, strain RPL9B, hits give low values 0.979 | S. cerevisiae deletion strains, locus YNL071W, strain lat1, hits give low values 0.994 | S. cerevisiae deletion strains, locus YNL128W, strain TEP1, hits give low values 0.984 | S. cerevisiae deletion strains, locus YNL153C, strain GIM3, hits give low values 1 | S. cerevisiae deletion strains, locus YNL183C, strain NPR1, hits give low values 0.979 | S. cerevisiae deletion strains, locus YNL209W, strain ssb2, hits give low values 1 | S. cerevisiae deletion strains, locus YNL233W, strain BNI4, hits give low values 1.01 | S. cerevisiae deletion strains, locus YNL248C, strain rpa49, hits give low values 0.988 | S. cerevisiae deletion strains, locus YNL250W, strain rad50, hits give low values 1 | S. cerevisiae deletion strains, locus YNL271C, strain bni1, hits give low values 1 | S. cerevisiae deletion strains, locus YNL298W, strain CLA4, hits give low values 1.01 | S. cerevisiae deletion strains, locus YNL307C, strain MCK1, hits give low values 1.01 | S. cerevisiae deletion strains, locus YNL322C, strain KRE1 (second series), hits give low values 1.01 | S. cerevisiae deletion strains, locus YNL322C, strain KRE1, hits give low values 1 | S. cerevisiae deletion strains, locus YNR049C, strain mso1, hits give low values 0.995 | S. cerevisiae deletion strains, locus YNR052C, strain pop2, hits give low values 0.999 | S. cerevisiae deletion strains, locus YOL006C, strain TOP1, hits give low values 1.03 | S. cerevisiae deletion strains, locus YOL012C, strain htz1 0.872 | S. cerevisiae deletion strains, locus YOL147C, strain pex11, hits give low values 1.01 | S. cerevisiae deletion strains, locus YOR001W, strain rrp6, hits give low values 0.995 | S. cerevisiae deletion strains, locus YOR061W, strain CKA2, hits give low values 1 | S. cerevisiae deletion strains, locus YOR069W, strain VPS5, hits give low values 0.997 | S. cerevisiae deletion strains, locus YOR070C, strain gyp1, hits give low values 0.995 | S. cerevisiae deletion strains, locus YOR080W, strain dia2, hits give low values 1 | S. cerevisiae deletion strains, locus YOR083W, strain WHI5, hits give low values 0.988 | S. cerevisiae deletion strains, locus YOR106W, strain vam3, hits give low values 1.02 | S. cerevisiae deletion strains, locus YOR136W, strain idh2, hits give low values 1 | S. cerevisiae deletion strains, locus YOR144C, strain elg1, hits give low values 1.01 | S. cerevisiae deletion strains, locus YOR184W, strain ser1, hits give low values 0.999 | S. cerevisiae deletion strains, locus YOR231W, strain MKK1, hits give low values 1.06 | S. cerevisiae deletion strains, locus YOR265W, strain rbl2, hits give low values 1 | S. cerevisiae deletion strains, locus YOR270C, strain vph1, hits give low values 0.998 | S. cerevisiae deletion strains, locus YOR290C, strain snf2, hits give low values 0.975 | S. cerevisiae deletion strains, locus YOR316C, strain cot1, hits give low values 1 | S. cerevisiae deletion strains, locus YPL051W, strain arl3, hits give low values 0.982 | S. cerevisiae deletion strains, locus YPL055C, strain LGE1, hits give low values 0.986 | S. cerevisiae deletion strains, locus YPL078C, strain atp4, hits give low values 0.996 | S. cerevisiae deletion strains, locus YPL106C, strain sse1, hits give low values 0.982 | S. cerevisiae deletion strains, locus YPL240C, strain hsp82, hits give low values 1 | S. cerevisiae deletion strains, locus YPL241C, strain CIN2, hits give low values 0.997 | S. cerevisiae deletion strains, locus YPL256C, strain CLN2, hits give low values 1.03 | S. cerevisiae deletion strains, locus YPR119W, strain clb2, hits give low values 1.01 | S. cerevisiae deletion strains, locus YPR141C, strain kar3, hits give low values 1.01 | S. cerevisiae deletion strains, locus YPR163C, strain tif3, hits give low values 1.02 | S. cerevisiae deletion strains, locus YPR167C, strain met16, hits give low values 1.01 | S. cerevisiae deletion strains, strain wtn01, hits give low values 1.01 | S. cerevisiae strains, strain wild type, hits give low values 0.982
